Results from the supplement of paper PMC10646978.
± gives the standard deviation.

Test system: RAW-Dual (murine macrophage reporter line)
Test: IRF reporter (Lucia luciferase) activity fold change vs agonist alone; higher = enhanced IRF activity
Details: modulator concentration 10 µM; agonist: LPS 0.1 ug/mL
Outline: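 In 384-well plates holding 50 000 RAW-Dual murine macrophage reporter cells per well, compound at 10 μM final was pre-incubated for 1 hour at 37 °C, after which a PRR agonist was added overnight. Supernatant SEAP read with QUANTI-Blue at 620 nm absorbance reported NF-κB, and Lucia luciferase read with QUANTI-Luc luminescence reported IRF. Fold change values come from dividing each reporter signal by the mean of agonist-only control wells on the same plate, averaged over replicate plates with propagated errors.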

Compound	IRF reporter
Cc1c(C)n2c3c(=O)n(CC=Cc4ccccc4)c(=O)n(C)c3nc2n1CCOCCO	1.03 ± 0.063
O=C(Nc1ncc(S(=O)(=O)c2ccc([N+](=O)[O-])cc2)s1)c1cccs1	1.49 ± 0.27
CN1c2ccccc2-c2ccccc2C12C=Cc1cc([N+](=O)[O-])ccc1O2 (configuration not stated)	1.27 ± 0.2
CCn1cc(C(=O)O)c(=O)c2cc(F)c(N3CCN(C)CC3)cc21.CS(=O)(=O)O.O.O	1.37 ± 0.12
Cc1cc(OCC(O)Cn2cnc3ccccc32)ccc1Cl (configuration not stated)	0.9 ± 0.086
CCN(CC)C(=O)N1CCN(C)CC1 [Prestw-284]	1.41 ± 0.24
Cc1cnc2c(c1SCC(=O)N1CCc3ccccc31)c(=O)n(C)c(=O)n2C	1.17 ± 0.15
Cc1c(C)c2c(c(C)c1O)CCC(C)(CCCC(C)CCCC(C)CCCC(C)C)O2 (configuration not stated)	0.965 ± 0.13
COc1cc2nc(N(C)CCCNC(=O)C3CCCO3)nc(N)c2cc1OC (configuration not stated) [Prestw-322]	0.934 ± 0.35
Cc1cc(C)nc(Nc2ncc(O)n2-c2ccc(F)cc2)n1	1.04 ± 0.14
Cc1cc(OCC(=O)NN=Cc2ccc(O)c([N+](=O)[O-])c2)ccc1Cl	1.08 ± 0.2
COc1ccc(C2Oc3cc(OC)cc(OC)c3CC2O)cc1 (configuration not stated)	1.12 ± 0.27
O=S1(=O)N=C(SCc2ccccc2)Nc2ccc(Cl)cc21	1.08 ± 0.12
COc1ccc(Cl)cc1C(=O)N1CCC(S(=O)(=O)c2nncn2C)CC1	1.19 ± 0.085
Cc1nccn1CC1CCc2c(c3ccccc3n2C)C1=O.Cl.O.O (configuration not stated)	1.35 ± 0.14
O=C(Nc1cc(C(F)(F)F)cc(C(F)(F)F)c1)c1cc2ccccc2o1	1.32 ± 0.25
CN(C)C(CNC(=O)NCc1ccc(Cl)cc1)c1ccc2c(c1)CCO2 (configuration not stated)	1.2 ± 0.23
